# miR122 inh: raises miR-122 sensor activity in Huh7 cells. Huh7 psiCHECK-miR122 Renilla luciferase sensor, 48 h. activation, % at 12.5 µM. 0.14% of 340,000 active;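 active means mean activation of 30% or more, with every replicate also reaching 30%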;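 further: 0% = median of neutral control wells and 100% = median of positive control wells; higher luciferase signal means stronger suppression of miR-122 activity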
# Numbers without * were called inactive. The sample as a whole holds a higher share of hits than the screen did.
SMILES,miR122 inh
CCCN1C[C@H](C)[C@H](OC)CN(C)C(=O)c2ccc(NC(=O)COC)cc2OC[C@H]1C,3
CCCN(C)C[C@H]1Oc2cc(C#CC3CC3)ccc2S(=O)(=O)N([C@H](C)CO)C[C@H]1C,-34
C[C@@H]1CN([C@@H](C)CO)S(=O)(=O)c2ccc(C#Cc3ccncc3)cc2O[C@@H]1CN(C)C(=O)Nc1ccc2c(c1)OCO2,43*
CCCC(=O)Nc1ccc2c(c1)C(=O)N(C)[C@H]1CC[C@@H](CC(=O)NCC(F)(F)F)O[C@H]1CO2,-143
CC(C)CC#Cc1ccc2c(c1)O[C@@H](CN(C)C(=O)NC1CCCC1)[C@H](C)CN([C@@H](C)CO)S2(=O)=O,-15
CCC(=O)N(C)C[C@H]1Oc2cc(C#Cc3cccnc3)ccc2S(=O)(=O)N([C@H](C)CO)C[C@@H]1C,-10
CCCNC(=O)Nc1ccc2c(c1)OC[C@H](C)N(C)C[C@H](C)[C@@H](OC)CN(C)C2=O,-2
C[C@@H]1CN([C@H](C)CO)S(=O)(=O)c2ccc(-c3cncnc3)cc2O[C@@H]1CN(C)Cc1ccccc1,-3
C[C@H](CO)N1C[C@H](C)[C@@H](CN(C)CC2CCOCC2)Oc2ncc(-c3ccc(F)cc3)cc2C1=O,2
CNC[C@@H]1Oc2cc(C#CCC3CCCC3)ccc2S(=O)(=O)N([C@@H](C)CO)C[C@@H]1C,2
COc1ccc(S(=O)(=O)N(C)C[C@H]2Oc3cc(-c4ccccc4OC)ccc3S(=O)(=O)N([C@H](C)CO)C[C@@H]2C)cc1,0
CC(=O)N(C)C[C@@H]1[C@@H](c2ccc(-c3cccc(C#N)c3)cc2)[C@H](CO)N1C(C)=O,92*
C[C@@H]1CN([C@H](C)CO)C(=O)c2cc(-c3cccc(F)c3)cnc2O[C@H]1CN(C)C(=O)c1ccccn1,4
CCCNC(=O)N(C)C[C@H]1Oc2cc(C#Cc3cccc(F)c3)ccc2S(=O)(=O)N([C@H](C)CO)C[C@@H]1C,-30
CC(C)CC#Cc1cnc2c(c1)C(=O)N([C@@H](C)CO)C[C@H](C)[C@@H](CN(C)Cc1ccc(F)cc1)O2,0
C[C@H]1CN([C@@H](C)CO)S(=O)(=O)c2ccc(-c3ccccc3)cc2O[C@H]1CN(C)Cc1ccccc1C(=O)O,-2
C[C@@H]1CN([C@@H](C)CO)C(=O)c2cc(-c3ccc(F)cc3)cnc2O[C@@H]1CN(C)Cc1cccnc1,-51
CC(C)CC#Cc1ccc2c(c1)O[C@H](CN(C)C(=O)C1CCOCC1)[C@@H](C)CN([C@H](C)CO)S2(=O)=O,-7
C/C=C/c1cnc2c(c1)C(=O)N([C@@H](C)CO)C[C@H](C)[C@H](CN(C)CC1CCOCC1)O2,-6
CC(=O)N(C)C[C@H]1Oc2cc(C#C[C@@H](C)O)ccc2S(=O)(=O)N([C@@H](C)CO)C[C@H]1C,1
CC(=O)Nc1ccc2c(c1)C(=O)N(C)[C@H]1CC[C@H](CC(=O)NC3CCCCC3)O[C@@H]1CO2,63*
C[C@H](CO)N1C[C@H](C)[C@H](CN(C)S(C)(=O)=O)Oc2cc(Br)ccc2S1(=O)=O,-4
CCCNC(=O)C[C@@H]1CC[C@H]2[C@H](COc3ccc(NC(=O)Cc4cccs4)cc3C(=O)N2C)O1,-207
CC(=O)N(C)C[C@@H]1Oc2cc(C#CC3(O)CCCC3)ccc2S(=O)(=O)N([C@H](C)CO)C[C@@H]1C,5
CN1C(=O)c2cc(NC(=O)c3cccs3)ccc2OC[C@H]2O[C@@H](CC(=O)N3CCCCC3)CC[C@H]21,37*
SMILES,miR122 inh
Cc1ccc(Nc2nc(C(=O)NCc3ccco3)cs2)cc1,-162
CCCC(=O)Nc1ccc2c(c1)OC[C@H](C)N(C(C)=O)C[C@@H](C)[C@H](OC)CN(C)C2=O,-2
COc1cccc(C#Cc2ccc3c(c2)O[C@H](CN(C)C(=O)CN2CCOCC2)[C@@H](C)CN([C@@H](C)CO)S3(=O)=O)c1,-18
O=C(NC[C@H]1N[C@H](CO)[C@H]1c1ccccc1)c1ccccc1F,-108
O=C(Nc1ccc(F)cc1)N1C[C@H]2[C@@H](c3ccccc31)[C@H](CO)N2C(=O)c1ccncc1,50*
CC(C)CC#Cc1ccc([C@H]2[C@@H](CO)N3CCCCN(S(=O)(=O)Cc4ccccc4)C[C@H]23)cc1,35*
C[C@H](CO)N1C[C@H](C)[C@@H](CN(C)S(C)(=O)=O)Oc2cc(C3=CCCCC3)ccc2S1(=O)=O,-13
CCC1=Nc2cc(C(=O)NCc3ccco3)ccc2Sc2ccc(C)cc21,-119
COc1ccc(C#Cc2ccc3c(c2)O[C@@H](CN(C)C(=O)NC2CCCCC2)[C@@H](C)CN([C@@H](C)CO)S3(=O)=O)cc1,-13
COCC#Cc1cnc2c(c1)C(=O)N([C@@H](C)CO)C[C@@H](C)[C@@H](CN(C)Cc1ccccc1)O2,0
C[C@H]1CN([C@@H](C)CO)C(=O)c2cc(C#Cc3cccc(F)c3)cnc2O[C@@H]1CN(C)C(=O)C1CC1,0
COc1cccc(-c2cnc3c(c2)C(=O)N([C@H](C)CO)C[C@H](C)[C@@H](CN(C)C(=O)Nc2ccccc2F)O3)c1,7
C[C@H](CO)N1C[C@H](C)[C@H](CN(C)Cc2cncnc2)Oc2ncc(-c3cccc(F)c3)cc2C1=O,-32
CC(=O)N1[C@H](CN(C(=O)c2ccc(F)cc2)C(C)C)[C@H](c2ccccc2)[C@@H]1CO,67*
Cc1ccccc1-c1ccc2c(c1)O[C@@H](CN(C)C(=O)Nc1ccc(F)cc1)[C@@H](C)CN([C@@H](C)CO)S2(=O)=O,38*
COCC(=O)N(C)C[C@H]1Oc2ncc(C#Cc3ccncc3)cc2C(=O)N([C@H](C)CO)C[C@@H]1C,-7
C[C@@H]1CN([C@H](C)CO)S(=O)(=O)c2ccc(C#C[C@@H](C)O)cc2O[C@@H]1CN(C)C(=O)Cc1ccccn1,-4
CC(=O)N(C[C@@H]1N[C@@H](CO)[C@H]1c1ccc(-c2ccccc2)cc1)C(C)C,67*
C[C@H]1CN([C@@H](C)CO)C(=O)c2cc(C#CC3(O)CCCC3)cnc2O[C@@H]1CN(C)S(=O)(=O)c1ccccc1,-3
CCN(CC)CCNc1nc(-c2ccccc2)nnc1C(F)(F)F,44*
COc1ccc(S(=O)(=O)N(C)C[C@H]2Oc3ccc(NC(=O)Nc4ccc(C(F)(F)F)cc4)cc3C(=O)N([C@@H](C)CO)C[C@H]2C)cc1,-111
COc1cccc(C#Cc2ccc3c(c2)O[C@@H](CN(C)S(=O)(=O)c2ccccc2F)[C@@H](C)CN([C@H](C)CO)S3(=O)=O)c1,-1
Cc1cc(CN(C)C(=O)c2cc(COc3ccc4ncccc4c3)on2)on1,35*
C[C@@H]1CN([C@H](C)CO)C(=O)c2cc(C#CC3(O)CCCC3)cnc2O[C@H]1CN(C)Cc1cncnc1,3
COCC#Cc1ccc2c(c1)O[C@@H](CN(C)C(=O)COC)[C@H](C)CN([C@H](C)CO)S2(=O)=O,2
SMILES,miR122 inh
COc1ccc(C#Cc2ccc([C@H]3[C@H](CO)N4CCCCN(C(=O)Nc5ccccc5)C[C@@H]34)cc2)cc1,35*
COCC(=O)N(C)C[C@H]1Oc2ncc(C#Cc3ccccc3OC)cc2C(=O)N([C@@H](C)CO)C[C@@H]1C,-2
C[C@@H]1CN([C@@H](C)CO)S(=O)(=O)c2ccc(C#Cc3ccncc3)cc2O[C@H]1CN(C)C(=O)C1CCCCC1,7
C[C@@H]1CN([C@@H](C)CO)S(=O)(=O)c2ccc(C#CC3CC3)cc2O[C@H]1CN(C)C(=O)C1CC1,-27
C[C@@H]1CN([C@@H](C)CO)C(=O)c2cc(-c3ccccc3F)cnc2O[C@H]1CN(C)C(=O)C1CCCCC1,6
C[C@H]1CN([C@@H](C)CO)C(=O)c2cc(C#CCC3CCCC3)cnc2O[C@@H]1CN(C)CC1CCOCC1,-9
CO[C@@H]1CN(C)C(=O)c2ccc(NC(=O)C3CCC3)cc2OC[C@H](C)NC[C@@H]1C,-4
